# Experimental data as given in PubChem BioAssay (NCATS).
# Several values for one entry are separate records, joined by “and”; a condition that tells them apart may be missing. Equal values may be shown once. Inconclusive results are not listed. A call without a number means that no potency is given here. Unmarked numbers belong to inactive results. Activity calls are given as the source filed them. Calls come from the whole dose curve; as a rule, active = well fitted curve in the direction sought with a large enough effect; inconclusive = small, poorly fitted or top-dose-only effect, or another doubt; inactive = no such curve, though single readings can be large; an effect the other way counts as inactive or inconclusive.
# Legend:
# KB-3-1 = assay: Cytotoxic Profiling of Annotated Libraries Using Quantitative High-Throughput Screening (AID 1296008); settings: Five cell lines viability, CellTiter-Glo ATP luminescence, 48-72 h; max response: hits give low values; note: nearly all actives have a fitted effect of over 60% in size; note: potency is the fitted concentration of half-maximal effect
# How it was run: (§1)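 Cells exposed to compounds for 48 or 72 hr at 37 degrees Celsius. Viability read as ATP-coupled luminescence with CellTiter-Glo after 10 min at room temperature.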
# NIH3T3 [1] = assay: as above; settings: Five cell lines viability, CellTiter-Glo ATP luminescence, 48-72 h; max response: hits give low values
# How it was run: as §1
# CRL-7250 = normal cell line; assay: qHTS assay to identify novel small-molecules to repurpose for Merkel cell carcinoma treatment (AID 1296009); settings: MCC and control cell lines, CellTiter-Glo viability, 72 h; at 44.8 µM (top of the series) unless noted; note: nearly all actives have a fitted effect of over 60% in size
# How it was run: (§2)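 Cells were treated for 72 hr at 37 degree celsius with compounds in 8- or 11-point dose response. Viability was read by CellTiter-Glo luminescence, normalized to no-cell (cytotoxicity) and DMSO controls.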
# HACAT = assay: as above; settings: MCC and control cell lines, CellTiter-Glo viability, 72 h; at 44.8 µM (top of the series) unless noted
# How it was run: as §2
# HEK293T [2] = assay: as above; settings: MCC and control cell lines, CellTiter-Glo viability, 72 h; at 44.8 µM (top of the series) unless noted
# How it was run: as §2
# C33A = assay: Primary qHTS to identify gynecologic anti-cancer compounds using libraries of approved drugs and bioactive compounds (AID 1345084); settings: Gynecologic cancer cell panel viability, ATPlite luminescence, 48 h; series mostly up to 57.5 µM; note: nearly all actives have a fitted effect of over 55% in size
# How it was run: (§3)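 48 h compound exposure at 37 C, 5% CO2; five-point qHTS. ATPlite luminescence readout of cell ATP.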
# CASKI = assay: as above; settings: Gynecologic cancer cell panel viability, ATPlite luminescence, 48 h; series mostly up to 57.5 µM
# How it was run: as §3
# Es-2 = assay: as above; settings: Gynecologic cancer cell panel viability, ATPlite luminescence, 48 h; series mostly up to 57.5 µM
# How it was run: as §3
# HeLa = assay: as above; settings: Gynecologic cancer cell panel viability, ATPlite luminescence, 48 h; series mostly up to 57.5 µM
# How it was run: as §3
# Hek293T [3] = assay: as above; settings: Gynecologic cancer cell panel viability, ATPlite luminescence, 48 h, control line for the selectivity index; series mostly up to 57.5 µM
# How it was run: as §3
# JEG-3 = assay: as above; settings: Gynecologic cancer cell panel viability, ATPlite luminescence, 48 h; series mostly up to 57.5 µM
# How it was run: as §3
# OV90 = assay: as above; settings: Gynecologic cancer cell panel viability, ATPlite luminescence, 48 h; series mostly up to 57.5 µM
# How it was run: as §3
# NIH3T3 [4] = assay: qHTS assay to identify novel small-molecules to repurpose for Merkel cell carcinoma treatment (AID 1296009); settings: MCC and control cell lines, CellTiter-Glo viability, 72 h; at 44.8 µM (top of the series) unless noted; note: nearly all actives have a fitted effect of over 60% in size
# How it was run: as §2
# CAOV3 = assay: Primary qHTS to identify gynecologic anti-cancer compounds using libraries of approved drugs and bioactive compounds (AID 1345084); settings: Gynecologic cancer cell panel viability, ATPlite luminescence, 48 h; series mostly up to 57.5 µM; note: nearly all actives have a fitted effect of over 55% in size
# How it was run: as §3
structure (smiles),measurement,setting,value
COCC(C)N(C(=O)CCl)c1c(C)csc1C (stereo not drawn),max response,KB-3-1,-0.17%
Clc1ccc(Cl)cc1,max response,KB-3-1,0.597%
S=C=S,max response,KB-3-1,-1.39%
CCCCCc1cc(O)c2c(c1)OC(C)(C)[C@@H]1CCC(C)=C[C@@H]21,max response,KB-3-1,-12.3%
CC(=O)[C@H]1CC[C@H]2[C@@H]3CC[C@@H]4C[C@H](O)CC[C@]4(C)[C@H]3CC[C@]12C,max response,KB-3-1,4.77%
C[N+]1([O-])[C@@H]2CC[C@H]1CC(OC(=O)C(CO)c1ccccc1)C2 (stereo partly drawn),max response,KB-3-1,-12.1% and -9.46%
CCC(=O)O[C@]1(c2ccccc2)CCN(C)C[C@H]1C,max response,KB-3-1,-2.12%
OC(c1ccccc1)(c1ccccc1)C1CN2CCC1CC2 (stereo not drawn),max response,KB-3-1,-22.3%
ClC=C(Cl)Cl,max response,KB-3-1,-14.2%
CCCC(=O)OC(C(Cl)(Cl)Cl)P(=O)(OC)OC (stereo not drawn),max response,KB-3-1,-2.33%
O=C1CN(O)C(c2ccccc2)=c2cc(Cl)ccc2=N1,max response,KB-3-1,-7.95%
O=C1CCO1,max response,KB-3-1,-17.3%
O=[N+]([O-])c1ccccc1,max response,KB-3-1,12.1%
CCON=O,max response,KB-3-1,-2.91%
ClC1=C(Cl)[C@]2(Cl)[C@@H]3[C@H]4C[C@H]([C@@H]5O[C@H]45)[C@@H]3[C@@]1(Cl)C2(Cl)Cl,max response,KB-3-1,-3.16%
O=Cc1ccco1,max response,KB-3-1,3.99%
F/C(COc1ccc2c(c1)[nH]c1ccccc12)=C1/CN2CCC1CC2,max response,KB-3-1,-8.12%
C[C@]12C=CC(=O)C=C1CC[C@@H]1[C@@H]2CC[C@]2(C)OC(=O)CC[C@@H]12,max response,KB-3-1,5.64%
CC(=O)O[C@H]1C[C@H](O[C@H]2[C@@H](O)C[C@H](O[C@H]3[C@@H](O)C[C@H](O[C@H]4CC[C@@]5(C)[C@H](CC[C@@H]6[C@@H]5C[C@@H](O)[C@]5(C)[C@@H](C7=CC(=O)OC7)CC[C@]65O)C4)O[C@@H]3C)O[C@@H]2C)O[C@H](C)[C@H]1O[C@@H]1O[C@H](CO)[C@@H](O)[C@H](O)[C@H]1O,Potency,KB-3-1,164 nM (active)
C[C@@H](Cc1ccccc1)NCCC(c1ccccc1)c1ccccc1,max response,KB-3-1,-4.5%
C=CCC1(C(C)CCC)C(=O)N=C(S)NC1=O (stereo not drawn),max response,KB-3-1,-6.22%
CCCCC[C@@H](O)C1C(=O)OC(C)[C@H](O)/C=C/C=C/C=C/C=C/C=C(\C)C(O)C(O)C(O)C[C@H](O)C[C@H](O)C[C@H](O)C[C@H](O)C[C@@H]1O (stereo partly drawn),max response,KB-3-1,-4.4% and -1.2%
Cc1cccc(C(C)c2cnc[nH]2)c1C (stereo not drawn),max response,KB-3-1,8.09%
CC(C)CCON=O,max response,KB-3-1,10.4%
CNc1ccc(C(=O)CC(O)CCC(C)C2OC(=O)CC(O)CC(=O)CC(O)CC(O)CC(O)CC(O)CC3(O)CC(O)C(C(=O)OC)C(CC(O[C@@H]4O[C@H](C)[C@@H](O)[C@H](N)[C@@H]4O)/C=C/C=C/C=C/C=C/C=C/C=C/C=C/C2C)O3)cc1 (stereo partly drawn),max response,KB-3-1,-0.469%
O=C(NCNC(=O)NC1C(=O)NC(=O)N1CO)NC1C(=O)NC(=O)N1CO (stereo not drawn),max response,KB-3-1,2.87%
CC1(C)S[C@@H]2[C@H](N)C(=O)N2[C@H]1C(=O)O,max response,KB-3-1,-11.7%
S=C(S)N1CCNCC1,max response,KB-3-1,7.2%
C[C@]12C[C@H]3S[C@H]3C[C@@H]1CC[C@@H]1[C@@H]2CC[C@]2(C)[C@@H](O)CC[C@@H]12,max response,KB-3-1,5.47%
CCCCCCC(=O)O[C@H]1CC[C@H]2[C@@H]3CC[C@H]4CC(=O)C=C(C)[C@]4(C)[C@H]3CC[C@]12C,max response,KB-3-1,-2.21%
C[C@H]1CC[C@@H]2[C@@H](C)[C@H]3[C@H](C[C@H]4[C@@H]5CC=C6CC(O[C@@H]7O[C@H](CO)[C@H](O)[C@H](O[C@@H]8O[C@H](CO)[C@@H](O)[C@H](O)[C@H]8O)[C@H]7O[C@H]7O[C@@H](C)[C@H](O)[C@@H](O)[C@H]7O)CC[C@]6(C)[C@H]5CC[C@]34C)N2C1 (stereo partly drawn),max response,KB-3-1,48.6%
CCNC1(c2cccs2)CCCCC1=O (stereo not drawn),max response,KB-3-1,-6.94%
[Cl-].[Cl-].[Hg+2],max response,KB-3-1,-9.23%
C=CCN=C=S,max response,KB-3-1,-2.35%
C[C@]12CC[C@H](OS(=O)(=O)O)CC1=CC[C@@H]1[C@@H]2CC[C@]2(C)C(=O)CC[C@@H]12,max response,KB-3-1,5.94%
COC1=CC=C2[C@H]3Cc4ccc(OC)c5c4[C@@]2(CCN3C)[C@H]1O5,max response,KB-3-1,16.1% and -9.66%
O=[N+]([O-])c1cc(I)c(O)c(I)c1,max response,KB-3-1,-0.558%
O=C1C=C2C=C[C@@H]3C[C@@]2(O1)[C@H]1CCCCN31,max response,KB-3-1,-12.4%
Cn1ncnc1COc1nn2c(-c3c(F)cccc3F)nnc2cc1C1CCC1,outcome,KB-3-1,inactive
same,max response,NIH3T3 [1],2.04%
same,outcome,CRL-7250,inactive
same,outcome,HACAT,inactive
same,outcome,HEK293T [2],inactive
same,Potency,C33A,inactive
same,Potency,CASKI,inactive
same,Potency,Es-2,inactive
same,Potency,HeLa,inactive
same,Potency,Hek293T [3],inactive
same,Potency,JEG-3,inactive
same,Potency,OV90,inactive
CC[C@H]1CN2CC[C@H]1C[C@H]2[C@H](O)c1ccnc2ccc(OC)cc12,max response,KB-3-1,0.288%
same,outcome,NIH3T3 [1],inactive
same,outcome,CRL-7250,inactive
same,outcome,HACAT,inactive
same,outcome,NIH3T3 [4],inactive
same,Potency,C33A,inactive
same,Potency,CASKI,inactive
same,Potency,Es-2,inactive
same,Potency,HeLa,inactive
same,Potency,Hek293T [3],inactive
same,Potency,JEG-3,inactive
CC[C@H]1CN2CC[C@H]1C[C@@H]2[C@@H](O)c1ccnc2ccc(OC)cc12,max response,KB-3-1,5.11%
same,outcome,NIH3T3 [1],inactive
same,outcome,CRL-7250,inactive
same,outcome,HACAT,inactive
same,outcome,HEK293T [2],inactive
same,outcome,NIH3T3 [4],inactive
same,Potency,C33A,inactive
same,Potency,CAOV3,inactive
same,Potency,CASKI,inactive
same,Potency,Es-2,inactive
same,Potency,HeLa,inactive
same,Potency,Hek293T [3],inactive
same,Potency,JEG-3,inactive
same,Potency,OV90,inactive
C[C@H](NC(=O)Cc1cc(F)cc(F)c1)C(=O)N[C@@H]1N=C(c2ccccc2)c2ccccc2N(C)C1=O,max response,KB-3-1,4.54%
same,max response,NIH3T3 [1],-0.0571%
same,outcome,CRL-7250,inactive
same,outcome,HACAT,inactive
same,Potency,C33A,inactive
same,Potency,CASKI,inactive
same,Potency,Es-2,inactive
same,Potency,HeLa,inactive
same,Potency,Hek293T [3],inactive
same,Potency,JEG-3,inactive
same,Potency,OV90,inactive
N#CC(OC1OC(COC2OC(CO)C(O)C(O)C2O)C(O)C(O)C1O)c1ccccc1 (stereo not drawn),max response,KB-3-1,9.88%
same,outcome,NIH3T3 [1],inactive
same,outcome,CRL-7250,inactive [at 17.4 µM]
same,outcome,HACAT,inactive [at 17.4 µM]
same,outcome,HEK293T [2],inactive [at 17.4 µM]
same,outcome,NIH3T3 [4],inactive [at 17.4 µM]
same,Potency,C33A,inactive
same,Potency,CAOV3,inactive
same,Potency,CASKI,inactive
same,Potency,Es-2,inactive
same,Potency,Hek293T [3],inactive
same,Potency,JEG-3,inactive
same,Potency,OV90,inactive
CN[C@H]1[C@H](O)[C@H](O[C@@H]2[C@@H](O)[C@H](O[C@H]3O[C@H]([C@H](C)O)[C@@H](O)[C@H](O)[C@H]3N)[C@@H](N)C[C@H]2N)OC[C@@]1(C)O,max response,KB-3-1,3.55%
same,max response,NIH3T3 [1],4.53%
same,outcome,CRL-7250,inactive
same,outcome,HACAT,inactive
same,Potency,C33A,inactive
same,Potency,CASKI,inactive
same,Potency,Es-2,inactive
same,Potency,HeLa,inactive
same,Potency,Hek293T [3],inactive
same,Potency,JEG-3,inactive
same,Potency,OV90,inactive
O=C(O)c1ccnc2cc(C(OCCN3CCCCC3)c3ccccc3Cl)[nH]c12 (stereo not drawn),outcome,KB-3-1,inactive
same,max response,NIH3T3 [1],-0.205%
same,outcome,CRL-7250,inactive
same,outcome,HACAT,inactive
same,outcome,HEK293T [2],inactive
same,Potency,C33A,inactive
same,Potency,CAOV3,inactive
same,Potency,CASKI,inactive
same,Potency,Es-2,inactive
same,Potency,HeLa,inactive
same,Potency,Hek293T [3],inactive
same,Potency,JEG-3,inactive
same,Potency,OV90,inactive
